In PubChem BioAssay AID431 (Sanford-Burnham Center for Chemical Genomics, 2006):
Hit rate of the full screen: of about 63,000 compounds, about 1,100 (1.7%) were called active. What follows is part of a selection rich in actives, with near analogues and random picks from the rest. Results with a measured potency or affinity are listed apart. Values without a mark were called inactive.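 Rule for the calls: active = compounds whose percent cytotoxicity in the single-dose primary screen, scaled between solvent and toxic-drug controls, exceeds 50; inactive = the rest.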

Test: cytotoxicity in KRAS-transformed pancreatic duct cells, primary screen, cell-based, fluorescence, HTS (AID 431);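 note: 0% = DMSO solvent wells and 100% = doxorubicin-treated wells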
Details: HPDE-C7K KRASV12 cells, Alamar Blue viability, 48 h; at 10 µM; active compounds read high

First: CCN(CC)C(=O)c1ccc(NC(=O)Cn2nc(C)c3ccccc3c2=O)cc1
Second: CCCCCCn1c(=O)c(C(=O)Nc2ccncc2)c(O)c2ccccc21
The cytotoxicity of the first is lower: -7.8% for the first, 46.4% for the second.

Compared with O=C(Nc1ccc(OC(=O)N2CCCC2)cc1)N1CCOCC1, O=C(NCC(c1cccnc1)N1CCOCC1)Oc1ccccc1 (stereo unspecified) is higher in cytotoxicity: -8.6% for the first, 2.6% for the second.

First: CC(C)C(=O)N1CCN(CCN=Cc2c(O)n(C)c(=O)n(C)c2=O)CC1
Second: O=c1[nH]c(=O)n(Cc2ccccc2)c(O)c1C=NCCN1CCNCC1
The cytotoxicity of the first is higher: 0.5% for the first, -15% for the second.

Going from c1cc2n(c1)-c1c(ccc3c1OCO3)CNC2c1ccc2c(c1)OCO2 (stereo unspecified) to COc1ccc(C2NCc3ccc4c(c3-n3cccc32)OCO4)cc1OC (stereo unspecified), the cytotoxicity falls from 27.4% to 3.2%.

Going from O=P(/C(=N/O)N1CCCCC1)(N1CCOCC1)N1CCOCC1 to O=c1[nH]c(=O)n(C2CCCCCC2)c(O)c1C=NCCCN1CCOCC1, the cytotoxicity falls from -3.8% to -13.6%.

Compared with O=C1CN=C(c2ccccc2)c2oc3ccc(Br)cc3c2N1, c1ccc2c(CCNCc3ccc4c(c3)OCO4)c[nH]c2c1 is higher in cytotoxicity: -15.6% for the first, 23.6% for the second.

First: C=Cn1ccnc1P(=S)(c1c(C)nn(-c2ccccc2)c1C)c1nccn1C=C
Second: O=C1NC(=O)C2(Cc3ccccc3N3CCCC32)C(=O)N1c1ccccc1 (stereo unspecified)
The cytotoxicity of the first is higher: 8.8% for the first, -2.3% for the second.

Going from CCCCn1c(O)c(C(CC)=Nc2cccc(C(=O)O)c2)c(=O)[nH]c1=O to CC(=NCCCN1CCCCC1)c1c(O)n(Cc2ccccc2)c(=O)[nH]c1=O, the cytotoxicity rises from -13.6% to 9.4%.

First: CCOC(=O)c1ccc(N2C(=O)CC(N3CCC(C#N)(c4ccccc4)CC3)C2=O)cc1 (stereo unspecified)
Second: CCCCn1c(=O)c(C(=O)Nc2ccccc2S(N)(=O)=O)c(O)c2ccccc21
The cytotoxicity of the first is higher: -11.3% for the first, -11.7% for the second.

Going from CCCCCn1c(=O)c(C(=O)NCc2ccccn2)c(O)c2ccccc21 to CCCCCn1c(=O)c(C(=O)NCc2ccncc2)c(O)c2ccccc21, the cytotoxicity rises from 8.3% to 33.3%.

Compared with CCCCn1c(O)c(C=NCCCN(CC)CC)c(=O)[nH]c1=O, Cc1ccc2c(c1)CC1(CN2C)C(=O)NC(=O)N(CCC2=CCCCC2)C1=O (stereo unspecified) is lower in cytotoxicity: 6.9% for the first, 5.2% for the second.

Compared with CSc1nnc(C2CCNCC2)n1C, O=C1NC(=O)C(CCc2ccncc2)(C2CCCCC2)C(=O)N1 is higher in cytotoxicity: -11.4% for the first, -0.4% for the second.

Compared with COC(=O)c1ccc(COc2cc(C)cc3oc(=O)c4c(c23)CCCC4)o1, CC(C)CC1C(C#N)=C(N)Oc2c1c(=O)oc1ccccc21 (stereo unspecified) is higher in cytotoxicity: 4.3% for the first, 8.9% for the second.

First: CC(=O)CC(C)(C)n1c[n+](C)nn1
Second: Cc1oc(-c2ccc(Cl)cc2)nc1CS(=O)CC(=O)N1CCC2(CC1)OCCO2 (stereo unspecified)
The cytotoxicity of the first is higher: 18.4% for the first, -19.8% for the second.

First: Cc1ccc2c(c1)C1CN(C)CCC1N2C(=O)c1ccco1 (stereo unspecified)
Second: OC1(c2ccccc2F)CC2CCC(C1)N2CCN1CCOCC1 (stereo unspecified)
The cytotoxicity of the first is higher: 2.2% for the first, -1.8% for the second.

With COc1ccc(C2NCc3ccc4c(c3-n3cccc32)OCO4)cc1O (stereo unspecified) the cytotoxicity was 59.8% (active).
In the case of COc1cccc(OC)c1C1=NCC(=O)Nc2c1oc1ccc(Br)cc21, the cytotoxicity is reported as 56.7% (active).
With O=c1c(C=NCCN2CCNCC2)c(O)n(C2CCCCC2)c(=O)n1C1CCCCC1 the cytotoxicity was 95.1% (active).
In the case of CCCCCn1c(=O)c(C(=O)Nc2ccncc2)c(O)c2ccccc21, the cytotoxicity is reported as 73.1% (active).
In the case of CCCCn1c(=O)c(C(=O)Nc2cnccn2)c(O)c2ccccc21, the cytotoxicity is reported as 51.5% (active).
With C[C@@]1(CO)[C@H](O)CC[C@@]2(C)[C@H]1CC[C@H]1C[C@@H]3C[C@@]12CC[C@]3(O)CO the cytotoxicity was 69.7% (active).
